Reference: PubChem BioAssay AID463173 (ICCB-Longwood Screening Facility, Harvard Medical School, 2010)
About 4,300 (8.3%) of roughly 52,000 compounds were called active. Only a selection was taken, and actives are over-represented in it overall. A number with no mark means an inactive call. Cut-off read from the data, not from the text of the source: active = survival mostly below about 52% (no sharp cut-off); inactive = mostly above about 56%.

The molecules below were run on DeltatarO mutant (assay: S. aureus survival, RN4220 and DeltatarO strains – OD600, teichoic acid synthesis inhibitors, primary screen (AID 463173)). Conditions: S. aureus RN4220 wild type/DeltatarO growth, OD600, 18 h, active compounds read low, screened at 18.75 µg/mL (by protocol).

**Q.** Which survival does the source give for `CCOc1ccc(CCNC(=O)CN2C(=O)c3cccnc3Oc3ccc(C)cc32)cc1OCC` here?
**A.** Its survival is 67%.

**Q.** `O=C(NCC(c1cccnc1)N1CCc2ccccc2C1)C(=O)Nc1ccccc1` (centres undefined) was tested. Which survival did it give?
**A.** The survival was 81%.

**Q.** With `CCN(C(=O)c1ccc2c(c1)N(Cc1cccc(Cl)c1)C(=O)c1ccccc1S2=O)c1ccccc1` (centres undefined) as the molecule, how does the survival read?
**A.** The survival was 32% (active).

**Q.** Which survival does the source give for `CC(C)(C)C(=O)Nc1cc(-c2cccc(Br)c2)nn1-c1ccccc1` here?
**A.** The survival was 81%.

**Q.** How did the survival turn out when `CCOC(=O)c1c(C)oc2nc(C)nc(NCC3CCN(Cc4cccc(Cl)c4)CC3)c12` was run?
**A.** Its survival is 62%.

**Q.** `CSc1nc(C)cc(Nc2cccc(C(=O)O)c2)n1` was tested. Which survival did it give?
**A.** The survival was 63%.

**Q.** Which survival does the source give for `CCCOc1cccc(C2c3c(-c4ccccc4O)n[nH]c3C(=O)N2Cc2ccco2)c1` (centres undefined) here?
**A.** Its survival is 2% (active).

**Q.** `Cc1cc2oc(C(=O)Nc3nc(-c4ccccc4)ns3)c(C)c2cc1Cl` was tested. Which survival did it give?
**A.** Its survival is 45% (active).

**Q.** `CCCCNC(=O)CSc1c2c(nc3ccc(Cl)cc13)CCCC2` was tested. Which survival did it give?
**A.** The survival was 38% (active).

**Q.** With `Cc1ccc(CCNC(=O)C2CCCN(Cc3nc(-c4cccc(Cl)c4)oc3C)C2)cc1` (centres undefined) as the molecule, how does the survival read?
**A.** The survival was 25% (active).

**Q.** `Cc1cccc(NC(=O)N2CCN(C(=O)c3nsc4ccccc34)CC2)c1C` was tested. Which survival did it give?
**A.** Its survival is 88%.

**Q.** For `Cc1ccccc1-c1noc(-c2ccc(NC3CCCC3)c([N+](=O)[O-])c2)n1`, which survival is on record?
**A.** Its survival is 66%.

**Q.** Which survival does the source give for `CC(C)COc1ccc(C(=O)Nc2nnc(S(=O)(=O)N(C)Cc3ccco3)s2)cc1` here?
**A.** Its survival is 79%.

**Q.** How did the survival turn out when `Cc1cccc(OCC(=O)NC(Cc2c[nH]c3ccccc23)C(=O)O)c1C` (centres undefined) was run?
**A.** Its survival is 48%.

**Q.** How did the survival turn out when `CCOC(=O)c1sc2ccccc2c1S(=O)(=O)N1CCN(c2cc(C)ccc2C)CC1` was run?
**A.** Its survival is 100%.

**Q.** For `Cc1cccc2sc(N(Cc3cccnc3)C(=O)CCOc3ccccc3)nc12`, which survival is on record?
**A.** Its survival is 82%.

**Q.** With `CCOc1ccc2nc(Cl)c(C3CC(c4ccc(OC)cc4)=NN3S(C)(=O)=O)cc2c1` (centres undefined) as the molecule, how does the survival read?
**A.** Its survival is 127%.

**Q.** `CCCOc1ccc(C2C(=O)N(C3CCCCCC3)CC(=O)N2CCC)cc1OC` (centres undefined) was tested. Which survival did it give?
**A.** Its survival is -4% (active).

**Q.** `C=CCn1c(SCc2cccnc2)nnc1-c1ccncc1` was tested. Which survival did it give?
**A.** The survival was 88%.

**Q.** For `COc1ccc(-n2cc(C(=O)NCCc3ccc(C)cc3)c3ccccc3c2=O)cc1`, which survival is on record?
**A.** The survival was 53%.

**Q.** `CCOC(=O)CNc1c(-c2ccc(OC)cc2)nc2ccc(Cl)cn12` was tested. Which survival did it give?
**A.** The survival was 58%.

**Q.** With `O=C(CSc1nc2ncccc2o1)Nc1ccc(Cl)cc1F` as the molecule, how does the survival read?
**A.** The survival was 70%.

**Q.** Which survival does the source give for `COc1ccc(C(=O)Nc2ccccc2C(=O)OCc2cc(=O)n3c4c(sc3n2)CCCC4)cc1` here?
**A.** Its survival is 72%.

**Q.** How did the survival turn out when `CC(=O)Nc1ccc(NC(=O)c2cc(-c3ccc4c(c3)OCCO4)on2)cc1` was run?
**A.** Its survival is 118%.
